Reference: PubChem BioAssay (Tox21)
Inconclusive results are not listed. A call without a number means that no potency is given here. The source made the active and inactive calls. The call rests on the fitted dose curve; in most records, active means well fitted inhibition curve with a large enough effect in the repeat runs; inconclusive means weak or mixed curves; inactive means flat fitted curve, though single readings scatter.

molecular target: Luciferin 4-monooxygenase (Photinus pyralis) (UniProt P08659); assay: qHTS assay to identify small molecule inhibitors of firefly luciferase (AID 1224835); further: nearly all actives have a fitted effect of over 25% in size; settings: purified P. pyralis luciferase, luminescence inhibition; series mostly up to 115 µM
Sequence (P08659 whole entry, looked up): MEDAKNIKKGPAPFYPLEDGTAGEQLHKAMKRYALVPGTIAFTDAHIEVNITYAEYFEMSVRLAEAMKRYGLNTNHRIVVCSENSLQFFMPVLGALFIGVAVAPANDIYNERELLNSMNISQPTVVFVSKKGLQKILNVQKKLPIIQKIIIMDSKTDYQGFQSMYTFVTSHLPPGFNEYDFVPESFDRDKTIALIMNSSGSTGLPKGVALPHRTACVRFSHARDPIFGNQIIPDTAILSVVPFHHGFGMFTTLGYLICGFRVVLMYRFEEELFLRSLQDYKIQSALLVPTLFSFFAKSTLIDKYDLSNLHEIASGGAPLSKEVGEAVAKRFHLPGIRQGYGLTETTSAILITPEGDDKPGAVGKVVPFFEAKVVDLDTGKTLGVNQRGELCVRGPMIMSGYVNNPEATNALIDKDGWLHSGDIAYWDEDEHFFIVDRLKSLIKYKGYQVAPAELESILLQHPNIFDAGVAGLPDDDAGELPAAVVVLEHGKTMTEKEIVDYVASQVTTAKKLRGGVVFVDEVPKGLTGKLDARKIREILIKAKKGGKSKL
Description: U.S. Tox21 Program National Center for Advancing Translational Sciences [NCATS] NIH Chemical Genomics Center [NCGC] U.S. Environmental Protection Agency [EPA] National Institutes of Environmental Health Sciences [NIEHS] National Toxicology Program [NTP] U.S. Food and Drug Administration [FDA] Tox21 Assay Overview: Firefly (Photinus pyralis) luciferase is one of the most commonly used transcriptional reporters. Firefly luciferase reporter-gene assays are generally considered one of the most sensitive assay types (Wood, 1995; Wood, 1998). However, it was initially observed, in 1991, by Thompson et al., that compounds that resemble the substrates of firefly luciferase (FLuc) can act as competitive inhibitors of the enzyme, and that these compounds, upon interaction with luciferase in the cell, can actually stabilize the protein and increase its half-life. Previous profiling work by other groups to determine the prevalence of compounds that affect FLuc enzymatic activity (PubChem AID 411) identified that ~3% of the MLSMR library (then at ~72K) inhibited FLuc. […] Thus the Tox21 10K library is profiled for activity against FLuc using a biochemical assay of purified FLuc and KM concentrations of FLuc substrates (D-luciferin and ATP).
These assay plates were then treated with 23nL of compound or DMSO using a Kalypsys pin tool, which allows for delivery of a 6-point interplate titration of each compound to the assay plate (quantitative HTS.) 1 uL of firefly luciferase mix (containing 50 mM Tris acetate, pH 7.6, 0.04 uM P. pyralis luciferase, 0.01% Tween, 0.05% BSA and dH2O) was then delivered by FRD to each well. Luciferase activity was then measured using a ViewLux CCD imager.

| SMILES | Potency | activity change, negative = inhibition |
| --- | --- | --- |
| Brc1ccc(Oc2ccccc2)cc1 | inactive | – |
| C[C@@H]1CC[C@H]2[C@@H](C)C(=O)O[C@@H]3O[C@@]4(C)CC[C@@H]1[C@]32OO4 | inactive | – |
| NC(=O)C(Cl)(Cl)Cl | inactive | – |
| O=C(NC(=O)c1c(F)cccc1F)Nc1ccc(OC(F)(F)C(F)OC(F)(F)F)c(Cl)c1 (stereo not given) | inactive | – |
| Clc1ccc(C2(Cn3cncn3)CC(Br)CO2)c(Cl)c1 (stereo not given) | inactive | – |
| CN1C(=O)NC(=O)C(C)(C2=CCCCC2)C1=O (stereo not given) | inactive | – |
| Clc1ccc(C(OCCN2CCCCC2)c2ccccc2)cc1 (stereo not given) | inactive | – |
| COP(=O)(OC)O/C(=C/Cl)c1cc(Cl)c(Cl)cc1Cl | inactive | – |
| CCCC(Cn1cncn1)c1ccc(Cl)cc1Cl (stereo not given) | inactive | – |
| CCCCCCCCCCOC(=O)c1ccccc1C(=O)OCCCCCCCCCC | inactive | – |
| Clc1cccc(SC2CCNCC2)n1 | inactive | – |
| c1ccc(CN2CCNCC2)cc1 | inactive | – |
| O=S1OC[C@@H]2[C@H](CO1)[C@]1(Cl)C(Cl)=C(Cl)[C@@]2(Cl)C1(Cl)Cl (stereo not given in full) | inactive | – |
| CCC(COC(=O)c1cc(OC)c(OC)c(OC)c1)(c1ccccc1)N(C)C (stereo not given) | inactive | – |
| O=C1NCN(c2ccccc2)C12CCN(CCCOc1ccc(F)cc1)CC2 | inactive | – |
| CCOP(=S)(OCC)Oc1cc(Cl)c(Br)cc1Cl | inactive | – |
| C=COC(C)=O | inactive | – |
| CC(=O)CCC(C)=O | inactive | – |
| C=C(C#N)CCC#N | inactive | – |
| BrCCCCBr | inactive | – |

| SMILES | Potency | activity change, negative = inhibition |
| --- | --- | --- |
| C=CC[C@]1(O)CC[C@H]2[C@@H]3CCC4=CC(=O)CCC4=C3C=C[C@@]21C | inactive | – |
| BrCC(Br)C1CCC(Br)C(Br)C1 (stereo not given) | inactive | – |
| [O-][Cl+]O | inactive | – |
| CO[C@@H]1[C@H](OC(=O)NC(=O)CCl)CC[C@]2(CO2)[C@H]1[C@@]1(C)O[C@@H]1CC=C(C)C | – | 2.04% [at 23.6 µM] (inactive) |
| O=C(CBr)Nc1ccc(Cl)cc1C(=O)c1ccccc1F | inactive | – |
| CCCCc1c(C)nc(NCC)nc1OS(=O)(=O)N(C)C | inactive | – |
| CCc1ccc(C(=O)NN(C(=O)c2cc(C)cc(C)c2)C(C)(C)C)cc1 | inactive | – |
| C#CCOC(C(=O)OCCN(C)C)(c1ccccc1)c1ccccc1 | inactive | – |
| CCCCCCC#N | inactive | – |
| O=C1c2ccccc2C(=O)C1C(=O)C(c1ccccc1)c1ccccc1 | inactive | – |
| CN1C[C@H](CNC(=O)OCc2ccccc2)C[C@@H]2c3cccc4c3c(cn4C)C[C@H]21 | inactive | – |
| CN1[C@@H]2CC[C@H]1CC(OC(=O)c1cc(Cl)cc(Cl)c1)C2 (stereo not given in full) | inactive | – |
| COc1c(C(C)(C)C)cc([N+](=O)[O-])c(C)c1[N+](=O)[O-] | inactive | – |
| O=C(O)C1(c2ccc3c(c2)OC[C@H](Cc2ccc(-c4ccccc4)cc2)[C@H]3O)CCCC1 | 71 µM (active) | – |
| CCCCCCCCCC(=O)O[C@H]1CC[C@H]2[C@@H]3CCC4=CC(=O)CC[C@@H]4[C@H]3CC[C@]12C | inactive | – |
| Nc1nc(N)nc(N)n1 | inactive | – |
| Cc1ccccc1CCl | inactive | – |
| c1ccc(C2CC2)c(OCC2=NCCN2)c1 | inactive | – |
| CN(C)c1ccc(N(C)C)cc1 | 63.5 µM (active) | – |
| O=C(O)c1ccccc1C(=O)Nc1cccc2ccccc12 | inactive | – |
